VACV mCherry inh – inhibitors of vaccinia virus infection (mCherry reporter signal); Vaccinia virus mCherry reporter infection, fluorescence; Potency, µM (highest dose often 36.5 µM), for inactives: top-dose activity change, negative = inhibition, hits mostly inhibitors; 310,000 tested, 0.63% active; AID 720579; calls by dose curve; tested in A549 cells; further: on the % scale 0 is the no-effect control and ±100 the full control effect; nearly all actives have a fitted effect of over 35% in size
Pf growth 48h – inhibits P. falciparum growth in the first generation, 48 h; 310,000 tested, 5.9% active; Potency, µM (top dose mostly 28.7 µM), for inactives: top-dose activity change, negative = inhibition, hits mostly inhibitors; AID 504832; P. falciparum luciferase growth in erythrocytes, 48 h; further: on the % scale 0 is the no-effect control and ±100 the full control effect
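Luciferase-expressing P. falciparum in infected erythrocytes (2% hematocrit, 0.1% parasitemia final) in RPMI 1640/0.5% Albumax were exposed to compound for 48 hours at 37 C, 5% CO2; growth read as luminescence.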
Vaccinia Venus – inhibitors of vaccinia virus (Venus reporter); Potency, µM (titrated, usually from 36.5 µM), for the others: top-dose activity change, negative = inhibition, actives largely listed as inhibitors; 330,000 tested, 0.46% active; Vaccinia virus Venus reporter expression, fluorescence; calls by dose curve; tested in A549 cells; further: on the % scale 0 is the no-effect control and ±100 the full control effect; nearly all actives have a fitted effect of over 30% in size
NS1 inh – inhibitors of influenza NS1 protein function. 270,000 tested, 0.4% active. Potency, µM (highest dose often 46.1 µM), without a hit: at the top dose activity, positive = more growth; calls by dose curve; further: actives are rising curves; nearly all actives have a fitted effect of over 50% in size
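In this qHTS, NS1 from influenza A is expressed in budding yeast, where it slows growth. Cells are switched from glucose to 2% galactose medium (pH 6.0, -URA), treated with compound, and growth recovery is read at OD600.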
Pf growth 96h – P. falciparum growth inhibition at 96 hours; P. falciparum luciferase reporter growth, 96 h; Potency, µM (highest dose often 28.7 µM), for the others: at the highest dose activity change, negative = inhibition, actives largely listed as inhibitors; 320,000 tested, 6.9% active; further: on the % scale 0 is the no-effect control and ±100 the full control effect
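Cell-based qHTS: luciferase-tagged P. falciparum in erythrocytes (2% hematocrit, 0.05% parasitemia final) incubated with compounds for 96 hours, 37 C, 5% CO2; luciferase detection reagent then added and luminescence measured.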
HCV inhibitor – blocks hepatitis C virus | AID 651820 | Potency, µM (highest dose often 41.8 µM), for the others: at the top dose activity change, negative = inhibition, actives largely listed as inhibitors | 340,000 tested, 3.4% active | Huh7.5.1 HCVcc-Cre infection, luciferase reporter, 44 h; further: on the % scale 0 is the no-effect control and ±100 the full control effect
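Compounds are dispensed onto cells plated 4 h earlier at 1,000 per well, with HCVcc-Cre virus (about 0.5 moi) added next. Following 44 h of culture, luminescent signal is measured for 15 sec after 15 min with substrate at room temperature.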
* = called active by the depositor; i = inactive; ? = inconclusive; nt = no result shown; [ ] = remark or other dose. A selection: hits, their analogues and other compounds. The true share with any hit is near 11%. Unless noted, the call rests on the fitted dose curve; in most records, active means well fitted inhibition curve with a large enough effect; inconclusive means small, poorly fitted or top-dose-only effect, or another doubt; inactive means no such curve, though single readings can be large or run the other way. Potency means the concentration at half of the fitted maximal effect.

SMILES	VACV mCherry inh	Pf growth 48h	Vaccinia Venus	NS1 inh	Pf growth 96h	HCV inhibitor
CCOC(=O)N1CCc2c(sc(NC(=O)Cc3ccccc3)c2C(=O)c2ccc(OC)cc2)C1	nt	5.2µM*	nt	-4%	?	?
O=C(/C=C/c1cccc([N+](=O)[O-])c1)Nc1cccc(NC(=O)c2ccco2)c1	-23%	-8%	-20%	12%	20%	?
COc1ccccc1CNC(=O)c1ccc(S(=O)(=O)N2CCCC2)cc1	nt	-11%	nt	-16%	10%	-11%
COCCNC(=S)N1CCN(c2nc(-c3ccc(Cl)cc3)cs2)CC1	?	30%	-15%	2%	?	13µM*
O=C(CSc1ccccc1)NCc1ccc2c(c1)CCN2C(=O)c1ccc(F)cc1	i	nt	-9%	nt	nt	nt
Cc1ccc(NCC(O)Cn2cnc3c2c(=O)n(C)c(=O)n3C)cc1 (configuration not stated)	-13%	54%	-15%	3%	2%	-20%
Cc1ccc(-n2cc(CN3CCN(Cc4nccn4C)CC3)c(-c3ccc(F)cc3)n2)cc1	-21%	6.6µM*	?	3%	?	?
COc1ccc(OC)c(NC(=O)CSc2nc3ccccc3cc2Cc2ccccc2)c1	i	?	-14%	16%	6.6µM*	?
O=C1NCC(c2ccccc2)C1C(=O)N/N=C/c1ccc(Cl)s1 (configuration not stated)	i	-29%	-11%	0%	7.4µM*	2%
COC(=O)c1ccc(CN2CCC(Oc3ccc(C(=O)N4CCCCC4)cc3)CC2)cc1	-23%	nt	-20%	nt	nt	?
O=C(Nc1ccc(N2CCOCC2)cc1)c1ccc([N+](=O)[O-])o1	11µM*	19%	?	-41%	21%	?
CCOC(=O)N1CCN(Cc2ccccc2Cl)CC1	-17%	-6%	-8%	8%	-5%[5.75 µM]	20%
COC(=O)c1c(C(=O)OC)c(-c2cccc(Cl)c2)n2c1CS(=O)(=O)C2	nt	0%	nt	-3%	-19%	-12%
S=C(Nc1ccccc1)N1CCOCCOCCN(C(=S)Nc2ccccc2)CCOCCOCC1	i	?	-19%	0%	?	-4%
COc1ccc(CCC(=O)N2CCN(c3cccc(C)c3C)CC2)cc1	-12%	?	-11%	-11%	?	-26%
Cc1ccc(F)cc1C(=O)N1CCCC(c2cc(C(=O)Nc3ccccc3Cl)no2)C1 (configuration not stated)	i	nt	4%	nt	nt	nt
CCOc1ccc(C(CCc2ccccc2)NC(=O)c2ccccc2)cc1OCC (configuration not stated)	-13%	4.7µM*	-7%	-2%	nt	1%
CCOC(=O)Nc1cccc2ccccc12	-12%	nt	-18%	-4%	18%	2%
C=CCc1c(C)nc2c(C)cccc2c1SC(=N)N	i[7.34 µM]	?	2%[7.34 µM]	-5%	15µM*	-27%
Cc1ccc(CC(=O)NCC2CCCCC2)cc1	nt	6%	nt	-19%	-17%	16%
Cc1ccc(N2CC(C(=O)Nc3cc(C(F)(F)F)ccc3N3CCCC3)CC2=O)cc1 (configuration not stated)	i	?	-17%	nt	?	?
Clc1ccc2nnnc(-c3ccccc3)c2c1	13µM*	?	13µM*	-24%	?	4.5µM*
Cc1ccc(CN2C(=O)C(CC(C)C)Nc3ncnc(N4CCN(c5ccccn5)CC4)c32)cc1 (configuration not stated)	28µM*	9.3µM*	?	nt	?	?
COc1cc(/C=N/NC(=O)c2ccc(-c3ccccc3)cc2)cc(OC)c1OC	5.6µM*	?	?	23%	17µM*	-13%
O=c1c2ccccc2nc(N/N=C/c2c(O)ccc3ccccc23)n1O	nt	0.52µM*	?	22%	0.47µM*	0.89µM*
SMILES	VACV mCherry inh	Pf growth 48h	Vaccinia Venus	NS1 inh	Pf growth 96h	HCV inhibitor
COCCCNS(=O)(=O)c1ccc(Cl)c(C(F)(F)F)c1	i	-2%	-17%	4%	22%	-4%
CCCCCCN(C(=O)CCCCCN1C(=O)NC(c2ccc(-c3ccccc3)cc2)C(C(=O)OCc2ccccc2)=C1C)C(C(=O)NCCCC)c1ccccc1 (configuration not stated)	nt	2.6µM*	nt	17%	1.9µM*	nt
COc1cccc(CNC(=O)CCn2ccc3cc(S(=O)(=O)N4CCC(C)CC4)ccc32)c1	-16%	?	-19%	?	?	-24%
N/C(=N\OC(=O)c1ccc(=O)n(Cc2ccc(Cl)cc2)c1)c1ccccn1	nt	12µM*	nt	nt	13µM*	-18%
CC(CCC(C)C(C)(C)C)[C@@H]1CC[C@H]2C3C[C@H](OS(O)(=S)=S)[C@H]4C[C@H](OS(O)(=S)=S)[C@@H](OS(O)(=S)=S)C[C@]4(C)[C@H]3CC[C@]12C (some centres not stated) (tested in a mixture with another compound)	-26%	nt	?	nt	nt	2.5µM*
COc1ccc(/C=C/C2=NNC(=O)CC2)cc1	-3%	97%	5%	nt	205%	10%
Cn1c(CNC(=O)c2ccco2)nnc1SCC(=O)Nc1ccc(Cl)cc1	-22%	-13%	-16%	nt	?	6%
CCOc1ccccc1-n1nnnc1SCC(=O)OC	-2%	14%	-3%	nt	21%	24%
CCC(=O)NC(NC(=S)Nc1ccc(S(N)(=O)=O)cc1)C(Cl)(Cl)Cl (configuration not stated)	-13%	-6%	-14%	21%	2.1µM*	14%
CCOC(=O)C1(CCCc2ccccc2)CCN(C(=O)C2CCCN(C(N)=O)C2)CC1 (configuration not stated)	i	?	-6%	-6%	13µM*	7%
Cc1ccc(S(=O)(=O)Cc2ccc(C(=O)N3CCN(c4cccc(C)c4C)CC3)o2)cc1	-1%	-2%	?	-49%	3.7µM*	?
NNC(=O)c1sc2cc(C(F)(F)F)cnc2c1-c1cccnc1	-6%	?	-5%	9%	?	4%
Cc1noc(C)c1COC(=O)C1COc2ccccc2O1 (configuration not stated)	nt	12%	nt	-53%	13%	10%
CCN(CC)c1ccc(NC(=O)COc2ccccc2C)cc1S(=O)(=O)Nc1ccccc1OC	i	9.3µM*	-23%	9%	?	?
CC1CCN(CCCNC(=O)c2cc3c(=O)n(C)c4ccccc4c3n2C)CC1	nt	nt	nt	-1%	7.4µM*	?
CC1(C(=O)NCC2CCOCC2)Cc2c(-c3cccc(C(F)(F)F)c3)ccnc2O1 (configuration not stated)	-14%	nt	?	nt	nt	nt
